Source: PubChem BioAssay
The entries come from a sample that favours hits as a whole.
IDE exosite FP = exo-site inhibitors of human IDE, primary screen, biochemical, fluorescence anisotropy, probe displacement; Insulin-degrading enzyme (Homo sapiens), P14735; purified IDE, FL-6b probe fluorescence polarization; active compounds read low; z-score at 20 µM; 17,000 compounds, 6.3% hits;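 active means z-score of -3 or lower, meaning strong loss of probe binding signal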;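 further: His-tagged human IDE residues 42-1019 made in E. coli with 30 nM FL-6b probe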
Large screens that a line does not name were inactive; ! = not active in a repeat.

N#C[C@H]1[C@@H](c2ccccc2-c2ccccc2F)[C@H](CO)N1C(=O)C1CCOCC1	none
COc1cccc(-c2ccc(C3[C@@H]4CN(C(=O)c5ccc(F)cc5)C[C@H]3N4)cc2)c1 (stereo partly specified)	none
CN(C)C(=O)c1cccc(-c2ccc([C@@H]3[C@@H](C#N)N(C(=O)C4CCCCC4)[C@H]3CO)cc2)c1	none
CC(C)c1cn(CC[C@H]2CC[C@@H](NS(=O)(=O)c3ccc(F)cc3)[C@H](CO)O2)nn1	none
CC(C)NC(=O)N1CCCCN2[C@H](CO)[C@@H](c3ccc(C#C[C@@H](C)O)cc3)[C@H]2C1	none
Cc1ccc(S(=O)(=O)Nc2ccc3c(c2)C(=O)N(C)[C@@H]2CC[C@H](CC(=O)NCCc4ccncc4)O[C@H]2CO3)cc1	none
N#Cc1ccc(-c2cccc(-c3nc(C(=O)O)cc4c3[C@@H](CCO)N(CC3CCOCC3)C4)c2)cc1	none
CC(C)C#Cc1ccc([C@@H]2[C@@H](CO)N3CCCCN(S(=O)(=O)Cc4ccccc4)C[C@H]23)cc1	none
CCC(=O)Nc1ccc2c(c1)OC[C@@H](C)N(Cc1ccccc1)C[C@@H](C)[C@H](OC)CN(C)C2=O	none
CS(=O)(=O)N1CC(=O)N2[C@H](CO)[C@@H](c3ccc(C#Cc4cccc(F)c4)cc3)[C@@H]2C1	none
O=C(C1CCOCC1)N1CC(=O)N2[C@H](C1)[C@@H](c1ccc(Br)cc1)[C@@H]2CO	none
COCC(=O)N1CCCCN2[C@@H](CO)[C@H](c3ccc(-c4ccc(C)cc4)cc3)[C@@H]2C1	none
CCC(=O)N1CCCCN2[C@H](C1)[C@@H](c1ccc(C#Cc3ccccc3F)cc1)[C@@H]2CO	IDE exosite FP -6.5
O=C(Cc1cccnc1)N1CC(=O)N2[C@H](CO)[C@H](c3ccc(C#CC4CC4)cc3)[C@@H]2C1	none
CC(=O)N1[C@H](CO)[C@H](c2ccc(-c3cncnc3)cc2)[C@@H]1CN(C)C(=O)C1CC1	none
Cc1ccccc1NC(=O)C[C@H]1CC[C@H]2[C@@H](COc3ccc(NC(=O)NC(C)C)cc3C(=O)N2C)O1	none
C[C@@H]1CN([C@@H](C)CO)C(=O)c2cc(C#Cc3ccccc3)cnc2O[C@@H]1CN(C)C(=O)c1ccccc1	IDE exosite FP -4
COCC(=O)N1CC(=O)N2[C@H](CO)[C@H](c3ccc(Br)cc3)[C@@H]2C1	none
COc1ccccc1-c1ccc([C@@H]2[C@@H](CO)N(C(=O)C3CCOCC3)[C@H]2C#N)cc1	IDE exosite FP -11
COc1ccccc1-c1ccc([C@@H]2[C@H]3CN(C(=O)c4ccncc4)CCCCN3[C@H]2CO)cc1	IDE exosite FP -14
O=C(c1ccc(F)cc1)N1CC(=O)N2[C@@H](CO)[C@@H](c3ccc(C4=CCCC4)cc3)[C@@H]2C1	none
C[C@H]1CN([C@@H](C)CO)C(=O)c2ccccc2-c2ccccc2CO[C@@H]1CN(C)C(=O)NC1CCCCC1	none
CCC(=O)N1CC(=O)N2[C@H](CO)[C@H](c3ccc(C#Cc4cccnc4)cc3)[C@H]2C1	none
CO[C@@H]1CN(C)C(=O)c2cc(NC(=O)NC(C)C)ccc2OC[C@@H](C)N(Cc2ccccc2)C[C@@H]1C	none
COc1ccccc1C(=O)Nc1ccc2c(c1)C(=O)N(C)C[C@H](OC)[C@H](C)CN(C(C)=O)[C@H](C)CO2	none
N#C[C@@H]1[C@@H](c2ccc(-c3cccnc3)cc2)[C@H](CO)N1C(=O)C1CCC1	none
C[C@@H]1CCCCO[C@@H](CN(C)Cc2ccncc2)[C@@H](C)CN([C@@H](C)CO)C(=O)c2cc(NC(=O)Cc3ccccc3)ccc2O1	none
CCC(=O)N1[C@H](CO)[C@H]2c3ccccc3N(S(=O)(=O)c3ccc(F)cc3)C[C@H]21	none
COc1cccc(-c2ccc(C3[C@@H]4CN(C(=O)c5cnccn5)C[C@H]3N4)cc2)c1 (stereo partly specified)	IDE exosite FP -8.7!
O=C(c1cnccn1)N1CC(=O)N2[C@H](CO)[C@H](c3ccc(C#CC4CC4)cc3)[C@@H]2C1	none
CC(=O)N1[C@H](CNC(=O)CN(C)C)[C@H](c2ccc(C3=CCCCC3)cc2)[C@@H]1CO	none
CCCNC(=O)N1CC(=O)N2[C@H](C1)[C@H](c1ccc(-c3ccc(C)cc3)cc1)[C@@H]2CO	IDE exosite FP -3.6
O=C(C1CCC1)N1CC(=O)N2[C@@H](CO)[C@H](c3ccc(-c4cccnc4)cc3)[C@@H]2C1	none
CN(C)C(=O)c1cccc(-c2ccccc2[C@H]2[C@@H](C#N)N(C(=O)C3CCCCC3)[C@H]2CO)c1	none
CCCC#Cc1ccc([C@@H]2[C@@H](C#N)N(S(=O)(=O)c3cccc(F)c3)[C@H]2CO)cc1	none
CCCNC(=O)N1C[C@@H]2N[C@H](C1)C2c1ccc(-c2cccc(OC)c2)cc1 (stereo partly specified)	IDE exosite FP -3.9!
CCCC#Cc1ccc([C@@H]2[C@H](C#N)N(C(=O)C3CC3)[C@H]2CO)cc1	none
Cc1noc(C)c1S(=O)(=O)N(C)C[C@H]1OCc2ccccc2-c2ccccc2C(=O)N([C@@H](C)CO)C[C@@H]1C	none
O=C(c1cccc(F)c1)N1CCCCN2[C@H](CO)[C@H](c3ccc(-c4cccnc4)cc3)[C@H]2C1	none
C/C=C/c1ccc([C@H]2[C@@H](CO)N(C(=O)C3CC3)[C@H]2CN(C)C(=O)C2CC2)cc1	none
CC(=O)N1[C@H](CO)[C@H](c2ccccc2)C12CN(S(=O)(=O)c1ccccc1)C2	none
COc1ccccc1-c1ccc([C@@H]2[C@@H](CO)N3CCCCN(C(=O)NC4CCCC4)C[C@@H]23)cc1	IDE exosite FP -4.7
COc1ccccc1C#Cc1ccc([C@@H]2[C@@H](CO)N(C(=O)C3CCC3)[C@H]2C#N)cc1	IDE exosite FP -4.2
O=C(Nc1cccc(F)c1)N1CC(=O)N2[C@@H](CO)[C@H](c3ccc(C#CC4CC4)cc3)[C@@H]2C1	none
O=C(Nc1cccc(F)c1)N1CCCCN2[C@H](CO)[C@@H](c3ccc(C#CC4CC4)cc3)[C@@H]2C1	none
CCCNC(=O)N1CC(=O)N2[C@H](CO)[C@@H](c3ccc(-c4ccc(C)cc4)cc3)[C@@H]2C1	none
COc1ccc(C#Cc2cccc(-c3nc(C(=O)Nc4ccc(-c5ccccc5)cc4)cc4c3[C@@H](CCO)N(S(=O)C(C)(C)C)C4)c2)cc1OC (stereo partly specified)	none
O=C(NC[C@H]1N[C@@H](CO)[C@H]1c1ccc(-c2ccc(F)cc2)cc1)c1ccccn1	none
O=C(c1cccnc1)N1C[C@@H]2N[C@H](C1)C2c1ccc(-c2ccccc2)cc1 (stereo partly specified)	none
C/C=C/c1ccc([C@H]2[C@@H](CO)N(C(=O)C3CCCC3)[C@H]2CNCC)cc1	none
N#C[C@H]1N[C@H](CO)[C@H]1c1ccc(C#Cc2ccccc2F)cc1	none
COCC(=O)N1CC(=O)N2[C@H](C1)[C@H](c1ccc(-c3ccccc3)cc1)[C@@H]2CO	none
C[C@@H]1CCCCO[C@@H](CN(C)C(=O)Nc2ccc3c(c2)OCO3)[C@@H](C)CN([C@H](C)CO)C(=O)c2cc(NS(=O)(=O)c3ccc(F)cc3)ccc2O1	none
N#C[C@@H]1[C@H](c2ccc(-c3ccccc3F)cc2)[C@@H](CO)N1C(=O)C1CC1	none
N#Cc1cccc(-c2ccc(C3[C@@H]4CN(Cc5ccccc5)C[C@H]3N4)cc2)c1 (stereo partly specified)	none
COc1cccc(-c2ccc([C@@H]3[C@H]4CN(C(=O)C5CCCCC5)CC(=O)N4[C@H]3CO)cc2)c1	IDE exosite FP -7.6
